Inconclusive results are not listed. Where a call stands in place of a potency, no number is given. A number with no mark means an inactive call. Activity calls are given as the source filed them. The call rests on the fitted dose curve; in most records, active means well fitted inhibition curve with a large enough effect; inconclusive means small, poorly fitted or top-dose-only effect; inactive means flat fitted curve, though single readings scatter.
Experiment: P-glycoprotein substrates identified in KB-8-5-11 adenocarcinoma cell line, qHTS therapeutic library screen (AID 1346987); further: nearly all actives have a fitted effect of over 65% in size
Conditions: KB-8-5-11 (P-gp overexpressing) viability, CellTiter-Glo, 72 h; series mostly up to 44.5 µM
How it was run: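 KB-8-5-11: colchicine-selected sub-line of KB-3-1 over-expressing P-gp; assay medium lacked colchicine. 72 h drug exposure at 37 degree C, CellTiter-Glo.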
Potency means the concentration at half of the fitted maximal effect.

Row | SMILES | activity change, negative = cytotoxicity | Potency | outcome
1 | CC1OC(O[C@H]2[C@@H](O)C[C@@]3(C)C([C@H](O)C[C@]4(C)C3CC=C3C5CC(C)(C)CC[C@]5(C(=O)OC5OC(CO)C(O)C(O)C5OC5OCC(OC6OCC(OC7OCC(O)C(O)C7O)C(O)C6O)C(OC6OCC(O)(CO)C6O)C5O)CC[C@]34C)[C@]2(C)CO)C(O)C(O)C1O (stereo not given in full) | 1.18% [at 9.29 µM] |  | 
2 | CC(=O)O[C@H]1[C@H](Oc2ccccc2COC(=O)C2(O)C=CCCC2=O)O[C@H](CO)[C@@H](O)[C@@H]1O (stereo not given in full) |  | inactive | 
3 | COc1ccc(C[C@@H](C)NC[C@H](O)c2ccc(O)c(NC=O)c2)cc1 |  | inactive | 
4 | CCc1ccc2c(c1)N(CC(C)CN(C)C)c1ccccc1S2 (stereo not given) |  | 25.9 µM (active) | 
5 | CC(O)C(O)/C=C/C=C/C(=O)O[C@@H]1C=C2COC(=O)[C@]2(O)[C@@]2(C)CCCC(C)(C)C12 (stereo not given in full) |  | inactive | 
6 | CCCOc1ccn2c(C(C)=O)cc(-c3ccccc3S(C)(=O)=O)c2c1 |  | inactive | 
7 | Cc1coc2c1CC1OC1(C)CCC1OC1(C)C2 (stereo not given) |  | inactive | 
8 | COc1cc([C@@H]2Oc3c(OC)cc(CCCO)cc3[C@@H]2CO[C@@H]2O[C@H](CO)[C@@H](O)[C@H](O)[C@H]2O)ccc1O |  | inactive | 
9 | O=C1C(=O)c2ncccc2-c2cccnc21 |  | 1.16 µM (active) | 
10 | CC1(C)NC2N(C1=O)c1ccccc1C2(O)CC(C(=O)O)n1cnc2ccccc2c1=O (stereo not given) |  | inactive | 
11 | CC1(CO)CC2C(O)C(=O)C3(CO)CC3(C)C2C1 (stereo not given) |  | inactive | 
12 | CO[C@@H](Cc1ccc(OCCc2nc(-c3ccccc3)oc2C)c2ccsc12)C(=O)O |  | inactive | 
13 | CN(C)C/C=C/C(=O)Nc1ccc(C(=O)Nc2cccc(Nc3ncc(Cl)c(-c4c[nH]c5ccccc45)n3)c2)cc1 |  | 5.17 µM (active) | 
14 | C[C@@H]1O[C@@H](O[C@H]2[C@H](OC(C#N)c3ccc(O)cc3)O[C@H](CO)[C@@H](O)[C@@H]2O)[C@H](O)[C@H](O)[C@H]1O (stereo not given in full) |  | inactive | 
15 | O=C(COc1ccc(Cl)cc1)NC1CCC(NC(=O)COc2ccc(Cl)cc2)CC1 (stereo not given) |  | inactive | 
16 | CC1(C)CCC(C)(C)c2cc3c(cc21)Sc1ccccc1N=C3c1ccc(C(=O)O)cc1 |  | inactive | 
17 | COc1ccc([C@@H]2N[C@H](C(=O)O)Cc3c2[nH]c2ccccc32)cc1CN1CCN(c2ccccc2F)CC1 |  | inactive | 
18 | COC1CC(=O)C23C(=O)NC(CC(C)C)C2C(C)C(C)=CC3/C=C(\C)CCC1O (stereo not given) |  | inactive | 
19 | C[C@@H]1O[C@@H](O[C@H]2[C@H](O[C@H]3CC[C@@]4(C)C(CC[C@]5(C)C4CC=C4C6CC(C)(C)CC[C@]6(C(=O)O[C@@H]6O[C@H](CO[C@@H]7O[C@H](CO)[C@@H](O[C@@H]8O[C@@H](C)[C@H](O)[C@@H](O)[C@H]8O)[C@H](O)[C@H]7O)[C@@H](O)[C@H](O)[C@H]6O)CC[C@]45C)[C@]3(C)CO)OC[C@H](O)[C@@H]2O)[C@H](O)[C@H](O)[C@H]1O (stereo not given in full) |  |  | inactive [at 9.29 µM]
20 | C/C(=C/CCC(CO)C1CCC2(C)C3CCC4C(C)(C)C(OC5OC(CO)C(O)C(O)C5O)CC(O)C45CC35CCC12C)COC1OC(CO)C(O)C(O)C1O (stereo not given) |  | inactive | 

Row | SMILES | activity change, negative = cytotoxicity | Potency | outcome
21 | C=CC1(C)CC2=CCC3C(C)(C(=O)O)CCCC3(C)C2CC1OC(C)=O (stereo not given) |  | inactive | 
22 | CCOC(=O)c1ccc(N(C)c2csc(-c3ccccc3)n2)cc1 |  | inactive | 
23 | COC12CC3C(C(C)C1=CC(=O)O2)C(O)C(OC(C)=O)C1C(C)(C)C(OC(C)=O)CCC31C (stereo not given) |  | inactive | 
24 | CC/C=C/CC1=C(CCCCCCCC(=O)O)CCC1=O |  | inactive | 
25 | C=CCc1ccc(O[C@@H]2O[C@H](CO[C@@H]3O[C@H](CO)[C@@H](O)[C@H](O)[C@H]3O)[C@@H](O)[C@H](O)[C@H]2O)c(O)c1 |  | inactive | 
26 | CCOC(=O)[C@H](CCc1ccccc1)N[C@@H](C)C(=O)N1C2CCCCC2C[C@H]1C(=O)O (stereo not given in full) |  | inactive | 
27 | COC(C(=O)C(O)C(C)O)C1Cc2cc3cc(OC4CC(OC5CC(O)C(O)C(C)O5)C(O)C(C)O4)c(C)c(O)c3c(O)c2C(=O)C1OC1CC(OC2CC(OC3CC(C)(O)C(O)C(C)O3)C(O)C(C)O2)C(O)C(C)O1 (stereo not given) |  | inactive | 
28 | CC(=O)c1c(O)cc2cccc3c2c1CC(C)(O)O3 (stereo not given) |  | inactive | 
29 | CC(CCC1(O)OC2CC3C4CCC5CC(O[C@@H]6O[C@H](CO)[C@@H](O)[C@H](O)[C@H]6O[C@@H]6OC[C@@H](O)[C@H](O)[C@H]6O)C(O)CC5(C)C4CCC3(C)C2C1C)CO[C@@H]1O[C@H](CO)[C@@H](O)[C@H](O)[C@H]1O (stereo not given in full) |  |  | inactive [at 9.29 µM]
30 | CNC(=O)COC(=O)NCCC1CCN(c2cccc(C)n2)CC1 |  | inactive | 
31 | C[C@@H]1CC[C@]2(C(=O)O[C@@H]3O[C@H](CO)[C@@H](O)[C@H](O)[C@H]3O)CC[C@]3(C)C(=CCC4[C@@]5(C)C[C@@H](O)[C@H](O)C(C)(C)C5CC[C@]43C)C2[C@]1(C)O (stereo not given in full) |  | inactive | 
32 | CCNC(=O)CCC/C=C\C[C@@H]1[C@@H](/C=C/C(O)CCc2ccccc2)[C@@H](O)C[C@@H]1O (stereo not given in full) |  | inactive | 
33 | C=C(C(=O)O)[C@@H]1CC=C2CCC[C@H](C)[C@@]2(C)C1 |  | inactive | 
34 | O=C(O[C@H]1[C@@H]2C=CO[C@@H](O[C@@H]3O[C@H](CO)[C@@H](O)[C@H](O)[C@H]3O)[C@@H]2[C@@]2(CO)O[C@@H]12)c1ccc(O)c(O)c1 |  | inactive | 
35 | C=CC(C)(O)CO[C@@H]1O[C@H](CO)[C@@H](O)[C@H](O)[C@H]1O (stereo not given in full) |  | inactive | 
36 | CC1(C)CC2C(O)C3=C(CC(C)(O)C2C1)C(=O)OC3O (stereo not given) |  | inactive | 
37 | CCc1nc(C(N)=O)c(Nc2ccc(N3CCC(N4CCN(C)CC4)CC3)c(OC)c2)nc1NC1CCOCC1 |  | 5.7 µM (active) | 
38 | C[C@@H]1O[C@@H](O[C@H]2[C@H](O)[C@@H](O)[C@H](OC[C@H]3O[C@@H](OC(=O)[C@]45CCC(C)(C)C[C@H]4C4=CCC6[C@@]7(C)C[C@H](O)[C@H](O[C@@H]8O[C@H](CO)[C@@H](O)[C@H](O)[C@H]8O)[C@@](C)(C(=O)O)C7CC[C@@]6(C)[C@]4(C)CC5)[C@H](O[C@@H]4O[C@H](CO)[C@@H](O)[C@H](O)[C@H]4O)[C@@H](O)[C@@H]3O)O[C@@H]2CO)[C@H](O)[C@H](O)[C@H]1O (stereo not given in full) |  |  | inactive [at 9.29 µM]
39 | C=C1[C@H]2[C@H](O[C@@H]3O[C@H](COC(=O)/C=C/c4cc(OC)c(O)c(OC)c4)[C@@H](O)[C@H](O)[C@H]3O)OC=C(C(=O)O)[C@H]2C[C@@H]1O |  | inactive | 
40 | Cc1cc(/C=C/c2ccc3cc(N(C)C)ccc3[n+]2C)c(C)n1-c1ccccc1 |  | inactive | 
